This is an account of results in PubChem BioAssay (NCI).

Molecules are shown by their SMILES. Compounds without any hit were thinned out: in the full panel of roughly 79,000, 15% have a hit. A number with no mark means an inactive call. The source made the active and inactive calls. Cut-off read from the data, not from the text of the source: active = growth inhibition above about 70%; inactive = the rest.

A short description of experiment [1]: NCI Yeast Anticancer Drug Screen. Data for the rad50 strain (AID 155).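 Note: 0% = growth of vehicle-only cultures of the same strain.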 To be noted: S. cerevisiae rad50 strain growth inhibition; at 50.0 µM; active compounds read high. In outline: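 Compounds were tested on a yeast strain with an engineered DNA damage repair alteration; the reported value is growth inhibition normalised to vehicle treatment.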
Experiment [2] is described as follows: NCI Yeast Anticancer Drug Screen. Data for the mec2-1 strain (AID 157). To be noted: S. cerevisiae mec2-1 strain, at 50.0 µM, active compounds read high. In outline: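 Using mec2-1 yeast: add compound, measure growth, express inhibition versus vehicle-treated cultures.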
The nature of experiment [3]: NCI Yeast Anticancer Drug Screen. Data for the sgs1 mgt1 strain (AID 161).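 Note: 0% = growth of cultures given vehicle only.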 To be noted: S. cerevisiae sgs1 mgt1 strain, at 50.0 µM, active compounds read high. In outline:
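Percent growth inhibition was derived by comparing compound-exposed mutant yeast with vehicle-exposed cultures. The strain carries alterations in DNA damage repair.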

The nature of experiment [4]: NCI Yeast Anticancer Drug Screen. Data for the cln2 rad14 strain (AID 165).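 Note: 0% = growth equal to vehicle treated cultures.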 To be noted: S. cerevisiae cln2 rad14 strain, at 50.0 µM, active compounds read high. In outline: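 Yeast strain cln2 rad14, bearing defects in cell cycle control and DNA repair, serves as the test system; values reflect growth inhibition compared with vehicle.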
Experiment [5] can be described thus: NCI Yeast Anticancer Drug Screen. Data for the bub3 strain (AID 167). To be noted: S. cerevisiae bub3 mutant strain, at 50.0 µM, active compounds read high. In outline:
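Growth of a checkpoint-deficient yeast mutant is measured after compound exposure. Values represent inhibition relative to vehicle.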

The nature of experiment [6]: NCI Yeast Anticancer Drug Screen. Data for the mlh1 rad18 strain (AID 175). To be noted: S. cerevisiae mlh1 rad18 strain growth inhibition; at 50.0 µM; active compounds read high. In outline:
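Steps: expose repair-defective yeast to compound; measure growth; express inhibition against vehicle-treated controls.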

Consider `O=[N+]([O-])c1ccc(S(=O)(=O)Nc2ccccc2-c2ccccc2)cc1`, for which the growth inhibition in experiment [1] is 99% (active); in experiment [2], 99% (active); in experiment [3], 99.3% (active); in experiment [4], 98.2% (active); in experiment [5], 98.8% (active); in experiment [6], 98.7% (active).

Take `CC(C)c1ccc(C(=O)OCCCc2ccccc2)cc1`: the growth inhibition in experiment [1] is 8.7%; in experiment [2], -5.65%; in experiment [3], 18.2%; in experiment [4], -10.7%; in experiment [5], 4%; in experiment [6] it was 0.8%.

As to `C[P+](C)(C)c1ccccc1`, the growth inhibition is -16.6% in experiment [1]; 4% in experiment [2]; 4.95% in experiment [3]; -22.2% in experiment [4]; 3.15% in experiment [5]; -3.7% in experiment [6].

Regarding `O=C(SCCN1CCCC1)C(O)(c1ccccc1)C1CCCC1` (stereo unspecified), the growth inhibition in experiment [1] was 14.8%; in experiment [2] it was -6%; in experiment [3] it was -5.3%; in experiment [4], -7.95%; in experiment [5] it was -2.35%; in experiment [6] it was 11.7%.

`O=C1OC2C(Cl)C3CC1C2C3` (stereo unspecified): the growth inhibition in experiment [1] is -12.2%; in experiment [2] it was -9.6%; in experiment [3] it was -22.3%; in experiment [4] it was -13.2%; in experiment [5], 4.65%; in experiment [6], -31.4%.

In the case of `NC(=O)NC12CC3CC(CC(F)(C3)C1)C2`, the growth inhibition was -19.6% in experiment [1]; -29.1% in experiment [2]; -29.7% in experiment [3]; -0.95% in experiment [4]; -47.5% in experiment [5]; -9.85% in experiment [6].

For the molecule `O=C(CNc1ccc2c(=S)c3ccccc3[nH]c2c1)Nc1ccccc1-c1ccccc1NC(=O)CNc1ccc2c(=S)c3ccccc3[nH]c2c1`, the growth inhibition in experiment [1] is 88.6% (active); in experiment [2], 92.5% (active); in experiment [3], 92.1% (active); in experiment [4], 90.8% (active); in experiment [5] it was 90.7% (active); in experiment [6] it was 85.9% (active).

With `Cc1cn(C2CC(O)C(CO)O2)c(=O)nc1NCC12CC3CC(CC(C3)C1)C2` (stereo unspecified), the growth inhibition is -1.7% in experiment [1]; 11.8% in experiment [2]; -1.1% in experiment [3]; -1.1% in experiment [4]; -0.8% in experiment [5]; -2.25% in experiment [6].

As to `CC(C)(C)c1ccc(OS(=O)(=O)c2ccc(Cl)c(Cl)c2)cc1`, the growth inhibition in experiment [1] was 0.4%; in experiment [2], 17.4%; in experiment [3] it was 0.35%; in experiment [4] it was 31.6%; in experiment [5], 6.8%; in experiment [6] it was -4.85%.

`CC(=O)Oc1cc(C)c2c(c1C)C1OC(=O)C(C)C1CC2` (stereo unspecified): the growth inhibition in experiment [1] was 12.6%; in experiment [2] it was -12.7%; in experiment [3] it was 18.6%; in experiment [4], 16.3%; in experiment [5] it was 4.8%; in experiment [6], 17.1%.

As to `COC(=O)Cc1nc2ccccc2[nH]c1=O`, the growth inhibition in experiment [1] was -1.15%; in experiment [2] it was -3.25%; in experiment [3] it was -10.3%; in experiment [4] it was -29.2%; in experiment [5], -16.8%; in experiment [6], -5.7%.

Take `CN1CCC(C[CH2][Sn]([c]2ccccc2)([c]2ccccc2)[c]2ccccc2)CC1`: the growth inhibition in experiment [1] is 51.1%; in experiment [2], 99.3% (active); in experiment [3] it was 50.7%; in experiment [4] it was 63%; in experiment [5] it was 49%; in experiment [6] it was 57.5%.

On to `Cc1ccc(S(=O)(=O)NNC(=O)c2ccc[nH]2)cc1`, for which the growth inhibition was -1.5% in experiment [1]; -24.2% in experiment [2]; -7.85% in experiment [3]; 7.65% in experiment [4]; 9.9% in experiment [5]; 6.35% in experiment [6].

In the case of `CC1CCCCc2nc3c(c(=O)n21)CCCC3` (stereo unspecified), the growth inhibition was 9.3% in experiment [1]; -11.8% in experiment [2]; 34% in experiment [3]; 0.25% in experiment [4]; 25.6% in experiment [5]; 41% in experiment [6].

Consider `O=C1CC=C2C3CC4N(CCC45c4ccccc4N1C25)C/C3=C\CBr` (stereo unspecified), for which the growth inhibition was -8.45% in experiment [1]; -21.8% in experiment [2]; -7.95% in experiment [3]; 8.15% in experiment [4]; 7.2% in experiment [5]; -5.95% in experiment [6].

As for `Cc1ccc(N=Cc2cccs2)c(Br)c1`, the growth inhibition in experiment [1] was -5.7%; in experiment [2], -20.1%; in experiment [3], -0.2%; in experiment [4], 6.4%; in experiment [5], -0.95%; in experiment [6], 5.95%.

As for `C=CCC12CCC(=O)[C@@]1(C)CC=C(O)C2=O` (stereo partly specified), the growth inhibition in experiment [1] is 8.6%; in experiment [2], -2.8%; in experiment [3] it was 17.2%; in experiment [4], -18.2%; in experiment [5], 0.6%; in experiment [6] it was 0.9%.

With `CC(O)C(NC(=O)Nc1ncnc2nc[nH]c12)C(=O)O` (stereo unspecified), the growth inhibition was 8.8% in experiment [1]; 4.3% in experiment [2]; -2% in experiment [3]; 7.75% in experiment [4]; -14.2% in experiment [5]; 16.9% in experiment [6].

Take `CCCCCCCCCCCC(=O)N(CCCCCCCCCCC(=O)O)CC(O)C(O)C(OC1OC(CO)C(O)C(O)C1O)C(O)CO` (stereo unspecified): the growth inhibition in experiment [1] is 65.3%; in experiment [2] it was 12.8%; in experiment [3], 85.8% (active); in experiment [4], 32.2%; in experiment [5], 86.3% (active); in experiment [6], 20.3%.

On to `CCCCCOS(C)(=O)=O`, for which the growth inhibition in experiment [1] was -4.6%; in experiment [2], -14.2%; in experiment [3] it was 4.85%; in experiment [4], -36.5%; in experiment [5], 0.55%; in experiment [6] it was -20.1%.

Regarding `CCCCOc1cc(C(=O)O)ccc1[N+](=O)[O-]`, the growth inhibition in experiment [1] was -10.7%; in experiment [2], -19.4%; in experiment [3] it was -10.3%; in experiment [4] it was -5.75%; in experiment [5] it was -19.2%; in experiment [6], -3.1%.
